From PubChem BioAssay (Tox21)
Records with an inconclusive call do not appear. Entries that show only a call come without a potency. Active and inactive are the calls of the source. Unless noted, calls follow the shape of the dose curve; as a rule, active = well fitted curve in the direction sought with a large enough effect in the repeat runs; inconclusive = weak or mixed curves; inactive = no such curve, though single readings can be large; an effect the other way counts as inactive or inconclusive.

Tests used:
[1] = qHTS assay to identify small molecule agonists of the vitamin D receptor (VDR) signaling pathway - cell viability counter screen (AID 743224); also: nearly all actives have a fitted effect of over 50% in size; also: potency is read from the fitted curve at half-maximal effect
Method in brief: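 VDR-bla cells, 4 h after plating, exposed to compounds for 16 h at 37C; viability then read in the same wells as CellTiter-Glo luminescence after 30 min at room temperature, following the bla FRET read.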

[2] = qHTS assay to identify small molecule agonists of the NFkB signaling pathway (AID 1159509; active = well fitted curve in the direction sought with a large enough effect in the signal ratio in the repeat runs, not every such curve was filed as active; the % refers to the signal ratio; also: series mostly up to about 61 µM)
Method in brief: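 After overnight attachment, reporter cells received test compounds, DMSO or positive controls and were incubated 5 hr at 37 C. FRET substrate was then added for 1.5 hr at room temperature before dual-emission fluorescence reading.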

[3] = qHTS assay to identify small molecule agonists of the NFkB signaling pathway - cell viability counter screen (AID 1159515; calls by dose curve; also: nearly all actives have a fitted effect of over 55% in size; also: potency is read from the fitted curve at half-maximal effect)
Method in brief: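 NFkB-bla ME-180 cells, 2,000/well, plated overnight at 37 C; compound added for 5 hr at 37 C. Viability read in the same wells as the bla reporter, by CellTiter-Glo luminescence after 30 min at room temperature.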

[4] = qHTS assay to identify small molecule antagonists of the retinoid-related orphan receptor gamma (ROR-gamma) signaling pathway - cell viability counter screen (AID 1159520); also: nearly all actives have a fitted effect of over 50% in size; also: potency is read from the fitted curve at half-maximal effect
Method in brief: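 Cytotoxicity was read from cellular ATP (CellTiter-Glo luminescence) after 16 hr at 37 C with 1 uM doxycycline induction. The inducer was added 2 hr after compound transfer to Tet-on ROR gamma CHO cells.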

[5] = qHTS assay to identify small molecule agonists of the AP-1 signaling pathway - cell viability counter screen (AID 1159525; calls by dose curve; also: nearly all actives have a fitted effect of over 55% in size; also: potency is read from the fitted curve at half-maximal effect)
Method in brief: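 Luminescent ATP readout (Cell Titer Glo, 30 min RT), normalised to DMSO and tetra n-octyl ammonium bromide controls. Cells were ME-180 AP-1-bla in 0.5% dialyzed FBS Opti-MEM, with a 5 h, 37 °C compound exposure.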

[6] = qHTS assay to identify small molecule agonists of the AP-1 signaling pathway (AID 1159526; calls by dose curve)
[7] = qHTS assay to identify small molecule antagonists of the vitamin D receptor (VDR) signaling pathway - cell viability counter screen (AID 743225); also: nearly all actives have a fitted effect of over 50% in size; also: potency is read from the fitted curve at half-maximal effect
Method in brief: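 Cytotoxicity counter screen read by CellTiter-Glo luminescence (30 min, room temperature) in the same wells as the VDR-bla antagonist readout. HEK 293T VDR-UAS-bla cells had 16 h at 37C with compound and 3 nM (final) 1-alpha,25-dihydroxyvitamin D3, then 2 h with FRET substrate.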

[8] = molecular target: Nuclear receptor ROR-gamma (Homo sapiens) (UniProt P51449); assay: qHTS assay to identify small molecule antagonists of the retinoid-related orphan receptor gamma (ROR-gamma) signaling pathway (AID 1159521; also: nearly all actives have a fitted effect of over 50% in size; also: potency is read from the fitted curve at half-maximal effect)
Method in brief: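 Antagonist read-out: drop in luminescence (ONE-Glo) from an RORE-LUC reporter in CHO cells with doxycycline-inducible ROR-gamma; 2 hr compound pretreatment, 1 uM doxycycline, 16 hr incubation at 37 C.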

[9] = qHTS assay to identify small molecule agonists of the endoplasmic reticulum stress response signaling pathway (AID 1159516; active = well fitted activation curve with a large enough effect in the signal ratio in the repeat runs, not every such curve was filed as active; the % refers to the signal ratio)
Method in brief: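 CellSensor ESRE-bla HeLa cells, 1,500 per well, plated overnight, then exposed to compounds for 5 hr at 37 C. Beta-lactamase reporter read with LiveBLAzer B/G FRET substrate after 2 hr at room temperature, 405 nm excitation, 460 and 530 nm emission.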

[10] = qHTS assay to identify small molecule agonists of the endoplasmic reticulum stress response signaling pathway - cell viability counter screen (AID 1159517; calls by dose curve)
Method in brief: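 Cells, HeLa ESRE-bla; density, 1,500/well; dosing, 5 hr at 37 C, 5% CO2; readout, CellTiter-Glo luminescence after 30 min RT.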

| SMILES | Potency [1] | outcome [2] | Potency [3] | Potency [4] | Potency [5] | outcome [6] | Potency [7] | Potency [8] | outcome [9] | Potency [10] |
| --- | --- | --- | --- | --- | --- | --- | --- | --- | --- | --- |
| NS(=O)(=O)C(F)(F)C(F)(F)C(F)(F)C(F)(F)C(F)(F)C(F)(F)C(F)(F)C(F)(F)F | 49 µM (active) | inactive | inactive | inactive | inactive | inactive |  |  |  |  |
| CC(=O)C(C)(C)C | inactive | inactive | inactive | inactive |  | inactive | inactive |  |  |  |
| C/C(=C\c1ccccc1)[N+](=O)[O-] | 24.5 µM (active) | inactive | 54.9 µM (active) | 27.3 µM (active) | inactive |  |  |  |  |  |
| CCOC(=O)C(Cl)C(C)=O (centres undefined) | inactive | inactive | inactive | inactive |  | inactive |  |  |  |  |
| CCOP(=S)(OCC)Oc1cc(Cl)c(Br)cc1Cl |  | inactive | inactive | inactive | inactive |  | inactive | inactive |  |  |
| CC(C)(Cl)[N+](=O)[O-] | inactive | inactive | inactive | inactive |  | inactive | inactive |  |  |  |
| BrCC(Br)C1CCC(Br)C(Br)C1 (centres undefined) |  | inactive | inactive | inactive | inactive |  | inactive |  |  |  |
| O=C(O)C1(c2ccc3c(c2)OC[C@H](Cc2ccc(-c4ccccc4)cc2)[C@H]3O)CCCC1 | 49 µM (active) | inactive | inactive |  |  | inactive | 49 µM (active) | 54.5 µM (active) |  |  |
| IC(I)=C(I)I | 11 µM (active) | inactive | 54.9 µM (active) | 3.86 µM (active) | 24.5 µM (active) |  | 17.4 µM (active) | 2.73 µM (active) |  |  |
| C=C(C#N)CCC#N | inactive | inactive |  | inactive |  | inactive | inactive | inactive | inactive | inactive |
| O=S1OC[C@@H]2[C@H](CO1)[C@]1(Cl)C(Cl)=C(Cl)[C@@]2(Cl)C1(Cl)Cl (some centres undefined) | 49 µM (active) | inactive | inactive | inactive |  |  | inactive |  |  |  |
| C=CC(=O)OCC(C)C | inactive | inactive |  | inactive | inactive | inactive | inactive | inactive | inactive | inactive |
| CC(Cl)Cl | inactive | inactive |  | inactive | inactive | inactive | inactive | inactive | inactive | inactive |
| CCOP(=O)(OCC)SCCSCC | inactive | inactive |  | inactive | inactive | inactive | inactive | inactive | inactive | inactive |
| CO/N=C(/C(=O)OC)c1ccccc1COc1ccccc1C |  | inactive |  |  | inactive | inactive |  | 2.73 µM (active) | inactive | inactive |
| O=[N+]([O-])c1cc(C(F)(F)F)cc([N+](=O)[O-])c1Cl | inactive | inactive |  | inactive | inactive | inactive | inactive |  |  | inactive |
| CC(C)(CCl)C(=O)Cl | inactive | inactive |  | inactive | inactive |  |  |  | inactive | inactive |
| O=[N+]([O-])C(Br)(CO)CO |  | inactive |  | 43.3 µM (active) | inactive |  |  |  | inactive |  |
| COP(=O)(OC)O/C(=C/Cl)c1cc(Cl)c(Cl)cc1Cl |  | inactive |  | inactive | inactive |  |  |  | inactive |  |
| O=C=Nc1ccc(Cl)cc1 |  | inactive |  | inactive |  | inactive |  |  | inactive | inactive |
| CCCCC(CC)COP(=O)(Oc1ccccc1)Oc1ccccc1 (centres undefined) |  | inactive |  | inactive | inactive |  | inactive |  | inactive | inactive |
| CC(=O)NC1CCSC1=O (centres undefined) | inactive | inactive |  | inactive | inactive | inactive | inactive |  | inactive | inactive |
| CO[C@@H]1[C@H](OC(=O)NC(=O)CCl)CC[C@]2(CO2)[C@H]1[C@@]1(C)O[C@@H]1CC=C(C)C | inactive | inactive |  |  |  |  | inactive |  |  |  |
| CCCCCCC#N | inactive | inactive |  | inactive | inactive | inactive | inactive | inactive |  | inactive |
| C=CC(=O)NCNC(=O)C=C | inactive | inactive |  | inactive |  | inactive |  |  |  | inactive |
